From publication PMC5540273 (PLoS ONE, 2017)

Experiments:
Details in all cases: concentration: 1 μM,replicates: in singlicate; n = 1
CDK8 = system: CDK8
CDK9 = system: CDK9
CDKL1 = system: CDKL1
CDKL2 = system: CDKL2
CDKL3 = system: CDKL3
CDKL5 = system: CDKL5
CHEK1 = system: CHEK1
CHEK2 = system: CHEK2
CIT = system: CIT
CLK1 = system: CLK1
CLK2 = system: CLK2
CLK3 = system: CLK3
CLK4 = system: CLK4
CSF1R-autoinhibited = system: CSF1R-autoinhibited
CSF1R = system: CSF1R
CSK = system: CSK
CSNK1A1L = system: CSNK1A1L
CSNK1A1 = system: CSNK1A1
CSNK1D = system: CSNK1D
CSNK1E = system: CSNK1E
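Further: KINOMEscan kinase panel screen.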

SMILES	%Inh (CDK8) [%]	%Inh (CDK9) [%]	%Inh (CDKL1) [%]	%Inh (CDKL2) [%]	%Inh (CDKL3) [%]	%Inh (CDKL5) [%]	%Inh (CHEK1) [%]	%Inh (CHEK2) [%]	%Inh (CIT) [%]	%Inh (CLK1) [%]	%Inh (CLK2) [%]	%Inh (CLK3) [%]	%Inh (CLK4) [%]	%Inh (CSF1R-autoinhibited) [%]	%Inh (CSF1R) [%]	%Inh (CSK) [%]	%Inh (CSNK1A1L) [%]	%Inh (CSNK1A1) [%]	%Inh (CSNK1D) [%]	%Inh (CSNK1E) [%]
O=c1[nH]cc(-c2ccc(O)cc2)c2sc(-c3ccncc3)cc12 [GSK1033723]	27	6	7	9	0	0	0	10	45	95.7	67	19	95.9	2	25	5	13	57	41	46
CS(=O)c1ccc(-c2coc3ccc(-c4n[nH]c(=O)o4)cc23)cc1 (stereo not shown)	91.1	0	10	0	12	0	0	42	0	20	25	3	33	10	4	0	7	7	0	0
Cn1ccc2ncnc(Oc3ccc(NC(=O)Nc4cccc(C(F)(F)F)c4)c(Cl)c3)c21	95.9	2	29	8	6	0	0	0	57	0	1	0	0	18	99.5	15	0	0	0	0
Cn1ccc2ncnc(Oc3ccc(NC(=O)Nc4cncc(C(F)(F)F)c4)c(Cl)c3)c21	95	0	0	0	0	0	0	9	44	0	7	0	7	0	99.4	0	0	0	0	0
O=C(Nc1cccc(C(F)(F)F)c1)c1cccc(Oc2ccc3nccn3n2)c1	0	0	14	18	0	3	0	0	13	7	0	0	4	16	100	0	0	0	11	0
COC(=O)Nc1nc2cc(Oc3ccc(NC(=O)Nc4cc(C(F)(F)F)ccc4Cl)cc3)ccc2[nH]1.Cl [GW697465]	86	0	14	81	0	0	0	41	97.9	34	0	13	43	47	99.6	0	9	0	69	39
CS(=O)(=O)c1cccc(CNc2nc(Nc3ccc4c(c3)[C@@H]3C[C@@H]4CNC3=O)ncc2C(F)(F)F)c1	0	27	71	80	2	0	0	17	51	81	6	0	0	22	5	0	0	0	0	0
CCN1CCN(CCCC(=O)Nc2n[nH]c3nc(-c4ccc(O)cc4)c(Br)cc23)CC1 [SB-731579]	14	0	23	73	2	86	0	15	63	47	8	66	45	0	0	0	0	5	0	0
O=C1NCCc2[nH]c(-c3ccncc3)cc21	19	97.9	5	7	2	29	0	31	99.7	99.5	94.8	32	94.6	0	5	10	73	95.7	96.6	98.1
C[C@@H]1CNc2c(sc3ccc4nc(-c5ccc(O)cc5)ccc4c23)C(=O)N1	63	67	15	0	5	0	0	54	54	97.3	98.2	50	95.7	7	4	0	84	95.4	63	55
c1ccc(Oc2ccc(Nc3ccnc4ccc(-c5ccccn5)cc34)cc2)cc1 [GW407034]	0	0	9	16	0	14	26	0	4	14	0	19	0	0	9	6	13	0	14	36
FC(F)(F)c1cc(Br)cc(Nc2nccc(-c3cnn4ncccc34)n2)c1 [GW810578]	2	97.8	47	96.2	97.4	95.3	0	17	6	99.2	95.6	79	85	0	61	17	68	58	91.9	75
Nc1nccc(-c2ccc3c(N)n[nH]c3c2)n1 [GSK1034945]	13	2	10	18	30	0	0	58	54	98	88	44	95.3	0	0	0	5	0	17	29
COc1cc2nccc(Nc3ccc(Oc4ccccc4)cc3)c2cc1OC.Cl [GI261656]	38	0	0	10	0	0	0	67	0	19	0	0	0	26	14	91.9	0	0	0	41
Cc1ccn2nc(-c3ccc(F)cc3)c(-c3ccncc3)c2c1.Cl [GW457859]	12	0	23	28	0	0	0	43	100	22	0	1	55	25	9	0	35	92.5	96.3	99.6
NC(=O)c1ccc(-c2cc3ncnc(SCC(=O)O)c3s2)cc1	0	72	7	0	0	0	0	0	3	82	52	10	87	37	5	0	0	0	3	0
C[C@@H](Oc1cc(-n2cnc3cc(-c4ccncc4)ccc32)sc1C(N)=O)c1ccccc1Cl [GSK479719]	12	4	21	33	0	0	4	0	24	73	28	5	68	0	29	0	15	0	17	8
CC(C(=O)NC1CCN(c2ccnc(Nc3ccc(F)cc3)n2)C1)c1ccc(Cl)cc1 (stereo not shown) [GSK1379713]	23	0	0	1	0	0	15	0	28	15	0	0	8	0	0	0	3	22	0	3
CCOC(=O)N1CCC(n2cnc(-c3ccc(F)cc3)c2-c2ccnc(N)n2)CC1 [SB-219952]	22	0	7	0	30	13	0	2	41	0	0	2	2	22	70	11	74	97.8	94.8	99.7
C[C@@H]1CCN(C(=O)N2CCCC2)C[C@@H]1N(C)c1ncnc2[nH]ccc12	24	0	24	11	0	5	9	0	13	4	8	0	24	0	0	0	0	27	0	13
Cc1nnc(-c2ccc3occ(-c4ccc(S(C)=O)cc4)c3n2)o1 (stereo not shown)	0	0	24	0	0	0	0	1	0	0	19	0	0	0	1	0	6	0	0	0

SMILES	%Inh (CDK8) [%]	%Inh (CDK9) [%]	%Inh (CDKL1) [%]	%Inh (CDKL2) [%]	%Inh (CDKL3) [%]	%Inh (CDKL5) [%]	%Inh (CHEK1) [%]	%Inh (CHEK2) [%]	%Inh (CIT) [%]	%Inh (CLK1) [%]	%Inh (CLK2) [%]	%Inh (CLK3) [%]	%Inh (CLK4) [%]	%Inh (CSF1R-autoinhibited) [%]	%Inh (CSF1R) [%]	%Inh (CSK) [%]	%Inh (CSNK1A1L) [%]	%Inh (CSNK1A1) [%]	%Inh (CSNK1D) [%]	%Inh (CSNK1E) [%]
O=C(Nc1cccc(Oc2ccc3nccn3n2)c1)Nc1cccc(C(F)(F)F)c1	90.9	0	0	62	0	4	0	0	99.9	31	0	0	0	0	99.8	12	3	0	2	11
Cl.c1ccc(Oc2ccc(Nc3ccnc4cc(-c5ccc(CN6CCNCC6)o5)ccc34)cc2)nc1 [GW567142]	0	0	0	0	0	0	5	82	9	25	0	15	0	0	43	72	0	0	16	40
CS(=O)(=O)Nc1ccc(-c2ccnc3[nH]ccc23)cc1 [GSK993273]	18	0	0	19	0	0	0	0	57	96.7	94.8	58	96.3	0	32	0	21	5	20	33
Cn1ccc2ncnc(Oc3ccc(NC(=O)Nc4cnn(C(C)(C)C)c4)c(Cl)c3)c21	97.1	0	21	10	19	26	3	0	39	0	12	5	9	28	99.9	0	0	0	0	2
OCCn1cc(-c2cnc3nnn(Cc4ccc5ncccc5c4)c3n2)cn1	0	8	0	0	10	0	0	6	0	16	0	0	0	25	0	33	0	15	0	0
CN(c1cccc(CNc2nc(Nc3ccc4c(c3)CC(=O)N4)ncc2C(F)(F)F)c1)S(C)(=O)=O	0	6	44	55	7	0	0	0	30	63	26	16	47	31	15	0	0	0	7	18
Cc1ccc(CC(=O)N2CCc3cc(-c4cn(C)c5ncnc(N)c45)ccc32)cc1 [GSK2634758]	83	0	8	0	0	0	1	17	19	13	0	0	0	21	79	100	14	0	16	66
Cl.Cl.NC[C@H](CC1CCCCC1)NC(=O)c1ccc(-c2ccnc3[nH]ccc23)s1 [GSK1581428]	11	39	23	51	89	44	96.8	27	99	85	82	63	90	0	85	0	69	77	80	82
COc1cccc(CNC(=O)NC2CCN(c3ccnc(Nc4cc(OC)c(OC)c(OC)c4)n3)C2)c1 (stereo not shown) [GSK1379765]	29	0	13	22	0	0	0	14	28	21	0	0	16	29	15	20	16	0	14	18
COc1cc2ncn(-c3cc(OCC4CCCCC4)c(C(N)=O)s3)c2cc1OC [GSK204559]	5	0	0	1	0	0	0	0	10	35	2	5	33	0	19	0	22	0	10	0
CN(c1ccccc1CNc1nc(Nc2ccc3c(c2)CC(=O)N3)ncc1C(F)(F)F)S(C)(=O)=O	0	40	13	8	0	0	0	0	10	95	84	23	84	2	17	3	9	19	0	1
CC(C)S(=O)(=O)N1CCN(Cc2ccc3c(c2)nc(NC(=O)c2ccsc2)n3C[C@H](O)c2ccccc2)CC1 [GW635815]	15	0	8	6	0	0	0	32	98.4	98.5	91.9	79	95.5	45	68	13	68	60	56	71
O=C(NOCC1CC1)c1cc(Br)c(F)c(F)c1Nc1ccc(I)cc1Cl	0	0	8	0	0	0	0	0	0	0	9	0	0	0	0	0	0	1	0	0
C[C@@H]1CNc2c(sc3ccc4nc(-c5ccncc5)ccc4c23)C(=O)N1	7	44	11	0	5	0	0	18	22	92.9	94	32	81	3	8	19	66	95	34	29
Cc1cccc2c(-c3ccncc3)c(-c3ccc(F)cc3)nn12.Cl [GW461487]	25	0	12	8	0	0	0	0	90	17	0	3	0	4	0	0	22	51	93.3	84
CN1CCN(CCCNc2nccc(-c3c(-c4ccc(F)cc4)nn4cc(C(N)=O)ccc34)n2)CC1 [GW622475]	19	3	5	31	92.6	0	0	1	95.2	19	0	0	12	0	22	11	52	95.7	97.4	99.7
CC(C)c1nc(-c2cccc(NS(=O)(=O)c3ccccc3)c2)c(-c2ccnc(Nc3ccc4c(c3)CN(C)CC4)n2)s1 [GSK1649598]	0	60	0	100	37	99	5	24	84	30	10	24	0	0	89	97.6	88	87	86	98.6
Cl.Nc1n[nH]c2cc(-c3ccccn3)ccc12 [GSK2189892]	13	7	4	24	0	0	18	0	25	23	0	18	31	0	8	0	0	0	0	21
CCn1c(-c2nonc2N)nc2cncc(Br)c21 [SB-738004]	50	4	2	0	0	0	0	41	0	22	77	9	37	95.1	5	11	0	12	13	19
Cc1ccc(C(=O)Nc2ccc(Oc3ccc4nc(NC(=O)C5CC5)cn4c3)c(F)c2)c(=O)n1-c1ccccc1	87	0	41	99.6	0	0	0	0	36	0	5	2	0	0	100	24	0	29	0	0
